# mHTT CaM bind: mHTT-calmodulin interaction abrogation. 3.6% of 190,000 active. AlphaScreen His-mHTT/GST-CaM binding, luminescence. inhibition, % at 15 µM
# Pf apPOL inh: Pf-apPOL DNA polymerase inhibition; Recombinant Pf-apPOL, molecular beacon fluorescence, 1.5 h; inhibition, % at 10 µM; 0.25% of 210,000 active
# Numbers stand for hits; – = inactive; · = no result shown; + = active, no number. Sampled rows, rich in hits. Any-hit rate of the full collection: about 3.6%. Cut-off read from the data, not from the text of the source: active = inhibition above about 50%; inactive = the rest.
SMILES,mHTT CaM bind,Pf apPOL inh
CS(=O)(=O)Nc1ccc2oc3ccccc3c(=O)c2c1,·,–
O=C(Nc1ncccn1)c1c(O)c2cccc3c2n(c1=O)CCC3,56.0,–
COCCNC(=O)c1cn2cccc(C)c2n1,–,–
Cc1cc(I)ccc1N/C=C/[N+](=O)[O-],–,–
O=C(O)C1Nc2c(Cl)cc(Cl)cc2C2C=CCC12 (stereo not given),95,·
COc1ccc(OC)c(NC(=O)c2ccc3c(c2)C(=O)N(CC(C)C)C3=O)c1,–,–
Cc1cccc(NC(c2ccc(F)cc2)C2CCCC2=O)c1 (stereo not given),–,–
COc1ccc(Nc2nc(C(=O)Nc3ccc4c(c3)OCCO4)cs2)c(OC)c1,53,–
Cc1cc(I)ccc1Nc1c([N+](=O)[O-])cc([N+](=O)[O-])c2cccnc12,–,–
CCOC(=O)c1cnc(C(F)(F)F)nc1NNC(=O)c1ccc(C)cc1,·,–
CCn1c(=O)c2c(ncn2Cc2ccccc2C)n(-c2ccccc2)c1=O,–,–
Cc1cc(C)n(CC(=O)N2CCCCC2c2nc(C3CC3)no2)n1 (stereo not given),–,–
COc1ccc(C2CC(=O)Oc3c(C(CCN4CCOCC4)c4ccc5c(c4)OCO5)c(OC)cc(OC)c32)cc1 (stereo not given),78.9,–
CN(C1CCCCC1)S(=O)(=O)c1cc(C(=O)Nc2ccc(Br)cc2)ccc1F,–,–
Cc1cccc(-n2ccnc2SCC(=O)Nc2cccc(C(F)(F)F)c2)c1,–,–
N#CC1=C(N)Oc2n[nH]c(-c3ccccc3)c2C12C(=O)Nc1ccccc12 (stereo not given),–,–
CCCc1ccc(Oc2cn[nH]c2-c2ccc(O)cc2O)cc1,81.8,–
COc1ccccc1CNS(=O)(=O)c1ccc(F)c(C(=O)O)c1F,–,–
N#C/C(=C\c1ccc(O)c(Br)c1)c1nc(-c2cccc([N+](=O)[O-])c2)cs1,–,–
Cc1cc(=O)[nH]c(SCC(=O)Nc2ccc([N+](=O)[O-])cc2)n1,–,–
COc1ccc(NC(=O)c2cc(Br)ccc2OC)c(OC)c1,–,–
CC(C)(C)NC(=O)Nc1nnc(SCC(=O)NCc2ccccc2Cl)s1,–,–
Nc1nonc1/C(=N\O)N1CCN(c2ccc(Cl)cc2[N+](=O)[O-])CC1,+,–
CCCN1C(=O)Cc2cc(C(=O)N3CCN(c4ccc(F)cc4)CC3)ccc21,51,–
Cc1ccc2nc(NC(=O)CSc3ccc4nnc(-c5ccccn5)n4n3)sc2c1,80,–
SMILES,mHTT CaM bind,Pf apPOL inh
O=C(c1ccco1)N(CCCn1ccnc1)c1nc2c(Cl)cccc2s1,–,–
COc1ccc(CNC(=O)c2ncn[nH]2)cc1,87,–
CCc1cc(-c2[nH]ncc2Oc2ccc(Cl)cc2)c(O)cc1O,100,–
CN(C)CC(O)COc1ccc(C23CC4CC(CC(C4)C2)C3)cc1 (stereo not given),–,–
O=C(CSc1cccc2cccnc12)Nc1nc2ccccc2s1,–,–
O=C(CN(c1ccc(Cl)c(C(F)(F)F)c1)S(=O)(=O)c1ccccc1)Nc1cccnc1,–,–
CS(=O)(=O)Nc1cccc(NC(=O)c2coc(NC(=O)c3ccccc3)n2)c1,–,–
Cc1nc2c(C(=O)NCc3ccco3)cnn2c(C)c1Cc1cccc(Br)c1,51.0,–
CN1CCC2(CC1)N=C(c1cc(Cl)ccc1O)CC(c1ccccc1O)N2 (stereo not given),–,–
Cn1nccc1C(=O)N1CCC(CCOc2ccccc2)CC1,–,–
C=C(C)Cn1c(C(=O)N2CCN(C)CC2)cc2sc(C)cc21,–,–
N#C/C(=C\c1ccc(Br)cc1)c1nc(C2CC2)cs1,–,–
Cc1cc(C)c(S(=O)(=O)N2CCCC2=O)c(C)c1,–,–
O=C(NC(=O)c1cn2cc(C(F)(F)F)cc(Cl)c2n1)Nc1c(F)cccc1F,·,–
COc1cc(C(=O)Nc2ccc(-c3nc4cc(Cl)ccc4o3)cc2)cc(OC)c1OC,–,–
CCCC(=O)N1CCc2c(c(C(=O)NCc3ccc(Cl)cc3)nn2C)C1,84,–
O=C(Cc1ccccc1Cl)Nc1nnc(C2CC(=O)N(c3ccccc3)C2)o1 (stereo not given),50.9,–
COc1cccc(-c2nc(C3CCN(C(=O)c4cccc(C(F)(F)F)c4)CC3)no2)c1,–,–
Cc1ccc(-c2nnc(Cc3nc(C(C)(C)C)no3)o2)cc1F,–,–
COc1ccc2c(c1)C(c1ccc3c(c1)OCO3)CC(=O)O2 (stereo not given),–,–
Cn1nc(C(=O)NCc2ccc(F)cc2)c2c1CCN(C(=O)C1CCCC1)C2,77,–
O=c1sc2c(n1-c1ccccc1)SCC1COc3ccccc3C21 (stereo not given),66,–
Cc1cccc(N2CCN(C(=O)CCc3conc3-c3ccc(F)cc3)CC2)c1,–,–
OCc1ccc(-c2cccc(Cl)c2)o1,–,–
COc1ccccc1C(CCN(Cc1ccccc1)C(C)=O)c1ccc2c(c1)OCO2 (stereo not given),99,–
SMILES,mHTT CaM bind,Pf apPOL inh
CC(C)(C)c1csc(NN=Cc2cccs2)n1,·,–
N#CC(=Cc1[nH]c2ccccc2c1O)C(N)=NCCc1ccccc1,–,–
COc1cccc(C(=O)NC(c2ccccc2)c2cc(Cl)c3cccnc3c2O)c1 (stereo not given),54.0,–
O=C(Nc1nnc(SCc2cccnc2)s1)c1cc(C2CC2)on1,–,–
O=C1c2[nH]nc(-c3ccccc3)c2C(c2cccc([N+](=O)[O-])c2)N1c1ccccc1 (stereo not given),–,–
O=C(Nc1ccc(Cl)c(C(F)(F)F)c1)c1ccc(Cl)c([N+](=O)[O-])c1,–,–
CCN(CC)c1ccc(/C=C(\C#N)c2[nH]nc(N)c2C#N)c(OC)c1,60,–
Cc1ccc(C)c(NC(=O)N2CC(c3nc(C)no3)C3(CCOCC3)C2)c1 (stereo not given),–,–
O=C(COc1ccccc1)Nc1ccc(OC(F)F)cc1,–,–
COc1ccccc1N1CCN(S(=O)(=O)c2ccc(OC)c([N+](=O)[O-])c2)CC1,–,–
O=C(CSC1CCCC1)NCCn1nc(-c2ccco2)ccc1=O,–,–
CCCc1ccc(OCC(O)CN2CCN(c3ccc(OC)cc3)CC2)cc1 (stereo not given),61,–
CCC(=O)Nc1cccc(-c2noc(C3CCCN(C(=O)c4cccc(OC)c4)C3)n2)c1 (stereo not given),–,–
CC(=O)Nc1sc(C)c(C)c1C#N,–,–
COc1cccc2c1OC(c1cccc(F)c1)N1N=C(c3ccco3)CC21 (stereo not given),–,–
CC(=O)Nc1nc(-c2cc3cc(Cl)cc(Cl)c3oc2=O)cs1,–,97.7
Nc1cc(N)cc(Oc2cc(N)cc(N)c2)c1,95,·
COCOCCn1cc(CN2CCS(=O)(=O)N(Cc3ccc(-c4ccc(Cl)cc4)cc3)C(CC(C)C)C2=O)nn1 (stereo not given),54,–
COc1ccc(Br)cc1[C@H]1[C@@H]2C=CCC[C@@]2(C)C(=O)N1Cc1ccccc1,89.8,–
C=CCOc1ccc(/C=C2\SC(=N)N(c3nccs3)C2=O)cc1OCC,74,–
COc1cccc(NC2=C(n3nnc4ccccc43)C(=O)c3ccccc3C2=O)c1,–,–
COc1cc(Br)cc(/C=C/c2ccc3cccc(O)c3n2)c1O,–,–
CCC(=O)NCc1csc(C2CCN(S(=O)(=O)c3ccccc3C)CC2)n1,–,–
COc1ccccc1-c1nc(C2CCCN(C(=O)c3cccc(C(F)(F)F)c3)C2)no1 (stereo not given),–,–
Oc1ccc(N=Cc2ccc(Br)cc2)cc1,64,–
COc1ccc(OC)c(/C=C/c2ccc3cccc(O)c3n2)c1,–,–

# Bioassay records (PubChem BioAssay)
